From PubChem BioAssay (Tox21) come the findings set out here.

Inconclusive results are not listed. Entries that show only a call come without a potency. Unmarked numbers belong to inactive results. The source made the active and inactive calls. Calls follow the shape of the dose curve; as a rule, active = well fitted inhibition curve with a large enough effect in the signal ratio in the repeat runs (not every such curve was filed as active); inconclusive = weak or mixed curves, or effect the other way; inactive = flat fitted curve, though single readings scatter; the % refers to the signal ratio.

This experiment in a line: cAMP Responsive Elements (CRE) small molecule antagonists, cell-based qHTS assay (AID 1963591). To be noted: CRE-bla HEK293T, beta-lactamase FRET ratio; series mostly up to 92.4 µM; activity change, negative = inhibition: at the top concentration. An excerpt: U.S. Tox21 Program National Center for Advancing Translational Sciences [NCATS] Division of Preclinical Innovation [DPI] U.S. Environmental Protection Agency [EPA] National Institutes of Environmental Health Sciences [NIEHS] National Toxicology Program [NTP] U.S. Food and Drug Administration [FDA] Tox21 Assay Overview: CREB (cyclic-AMP Responsive Element Binding Protein) is a cellular transcription factor. It binds to certain DNA sequences called cAMP Responsive Elements (CRE) and regulates the transcription of the genes. […] This cell line can be used to find agonists/antagonists of the cyclic AMP signaling pathway. The activation of the report gene under culture conditions can be detected by fluorescence intensity. This cell line has been used to screen the Tox21 10K compound library to […].
Tox21 Assay Protocol Summary: CRE-bla Hek 293T cells were suspended in assay medium (DMEM containing 10% dialyzed FBS, 0.1 mM NEAA, 1 mM sodium pyruvate and 25 mM HEPES) and dispensed at 2,000 cells/4 uL /well into 1536-well black wall/clear bottom plates using a Multidrop Combi (ThermoFisher Scientific, Waltham, MA) dispenser. After the assay plates were incubated at 37 C/5% CO2 for 18 hrs, 23 nL of compounds dissolved in DMSO, positive controls or DMSO only was transferred to the assay plate by a pintool workstation (Kalypsys, San Diego, CA), followed by addition of 1 […] uL of 1.25uM NKH477 (0.25 uM as final concentration) in assay medium using a Flying Reagent Dispenser (Aurora Discovery, San Diego, CA). The plates were incubated at 37 C and 5% CO2 for 3 hrs. Then 1 uL of LiveBLAzer B/G FRET substrate (Invitrogen, Carlsbad, CA) was added to each well using Bioraptr Flying Reagent Dispenser (FRD, Aurora Discovery, San Diego, CA). The plates were incubated at room temperature for 2 h.
(In qHTS, concentration-response curves come from the screen itself.)
In the case of `C=C(C)[C@H]1Cc2c(ccc3c2O[C@@H]2COc4cc(OC)c(OC)cc4[C@@H]2C3=O)O1`, the Potency entry is “inactive”.
For the compound `CCOC(=O)c1ccccc1S(=O)(=O)NC(=O)Nc1nc(Cl)cc(OC)n1`, the “activity change, negative = inhibition” value was 12.4%.
As to `OCCSSCCO`, the “activity change, negative = inhibition” value is 10.6%.
On the same count and under the same terms, the same measure for `O=C/C=C/c1ccco1`: -6.55%.
With `CC(C)OC(=S)S`, the “activity change, negative = inhibition” value was -3.86%.
On to `ClCCOCOCCCl`, for which the “activity change, negative = inhibition” value was -7.71%.
As to `Clc1ccccc1Cl`, the Potency result was “inactive”.
As to `CC(c1ccc(O)cc1)c1ccc(O)cc1`, the Potency entry was “inactive”.
`CC1CC(CC2CCC(N)C(C)C2)CCC1N` (stereo not given): the “activity change, negative = inhibition” value is 9.93%.
In the case of `BrCCBr`, the Potency result was “inactive”.
In the case of `O=P1(NCCCl)OCCCN1CCCl` (stereo not given), the Potency entry was “inactive”.
In the case of `Nc1cc(Cl)cc(Cl)c1`, the Potency entry was “inactive”.
Same read-out and setting: the same measure for `O=C1C=CC(=O)C=C1`: “inactive”.
Consider `NNC(N)=S`, for which the “activity change, negative = inhibition” value is 0.277%.
The same measure, in the same setting: the same measure for `Cc1nn(-c2cc(NS(C)(=O)=O)c(Cl)cc2Cl)c(=O)n1C(F)F`: 6.73%.
`[CH3][Sn]([CH3])([Cl])[Cl]`: the “activity change, negative = inhibition” value was -14.1%.
Consider `O=[N+]([O-])c1cc(Cl)c(Cl)c(Cl)c1`, for which the “activity change, negative = inhibition” value is -0.279%.
For `N#CCCC#N`, the “activity change, negative = inhibition” value is -1.03%.
Regarding `CCCCN(CCCC)SN(C)C(=O)Oc1cccc2c1OC(C)(C)C2`, the Potency entry was “inactive”.
Take `CCCCCCC1CCOC1=O` (stereo not given): the “activity change, negative = inhibition” value was 2.36%.
In the case of `CCCCCCCCCCCCOS(=O)(=O)O`, the Potency result was “inactive”.
Regarding `c1ccc2c(c1)sc1ccccc12`, the “activity change, negative = inhibition” value is 12% [at 42.4 µM].
For `c1cc2c3c(cccc3c1)CC2`, the Potency entry was “inactive”.
On to `Nc1cc(Cl)cc(C(=O)O)c1Cl`, for which the Potency entry is “inactive”.
Take `O=C/C(Cl)=C(/Cl)C(=O)O`: the “activity change, negative = inhibition” value is 8.71%.
For the compound `O=C1C(Cl)=C(Cl)C(=O)C(Cl)=C1Cl`, the “activity change, negative = inhibition” value is -12.4%.
For the compound `c1nc[nH]n1`, the Potency entry is “inactive”.
As for `O=P(Cl)(Cl)Cl`, the “activity change, negative = inhibition” value was 4.43%.
As for `Nc1ccc(N=Nc2ccc(-c3ccc(N=Nc4c(S(=O)(=O)O)cc5cc(S(=O)(=O)O)c(N=Nc6ccccc6)c(O)c5c4N)cc3)cc2)c(N)c1`, the “activity change, negative = inhibition” value was -9.35% [at 42.4 µM].
In the case of `CC(=O)CC(c1ccc(Cl)cc1)c1c(O)c2ccccc2oc1=O` (stereo not given), the “activity change, negative = inhibition” value is 1.49%.
With `Nc1nc(N)nc(NC2CC2)n1`, the Potency entry was “inactive”.
The same measure, in the same setting: to `CC(C)c1ccc(CO)cc1` belongs “inactive”; to `CCCCC(CC)C(=O)Cl` (stereo not given), “inactive”; to `Clc1ccc(C(c2ccc(Cl)cc2)C(Cl)(Cl)Cl)cc1`, “inactive”.
Regarding `CCCCCCCCCCCCCCCCn1cc[n+](C)c1`, the “activity change, negative = inhibition” value was 1.18%.
On to `N#CS`, for which the Potency result is “inactive”.
For the compound `CCCCOCCOC(C)=O`, the Potency entry is “inactive”.
For the compound `CCn1cc[n+](C)c1`, the Potency entry is “inactive”.
For `CCCCCc1cc(O)cc(O)c1`, the “activity change, negative = inhibition” value was -7.67%.
On to `COc1cc(-c2ccc(N)c(OC)c2)ccc1N`, for which the Potency result is “inactive”.
